Inconclusive results are not listed. Activity calls are given as the source filed them. The calls were made as follows, unless noted: active = hit-call score of the fitted dose curve at least 0.9, where 1 is the maximum; inconclusive = response in the unintended direction; inactive = score below 0.9.
Experiments:
[1] = biological target: rat Glutamate Metabotropic Receptor 5 (MGluR5), Grm5 (gene 24418) (UniProt P31424); assay: NVS_GPCR_rmMGluR5: NovaScreen (NVS) G Protein-Coupled Receptor Assay for rat Glutamate Metabotropic Receptor 5 (MGluR5) (AID 2283307)
rat Glutamate Metabotropic Receptor 5 (MGluR5), Grm5 (gene 24418), sequence (P31424 whole entry, looked up): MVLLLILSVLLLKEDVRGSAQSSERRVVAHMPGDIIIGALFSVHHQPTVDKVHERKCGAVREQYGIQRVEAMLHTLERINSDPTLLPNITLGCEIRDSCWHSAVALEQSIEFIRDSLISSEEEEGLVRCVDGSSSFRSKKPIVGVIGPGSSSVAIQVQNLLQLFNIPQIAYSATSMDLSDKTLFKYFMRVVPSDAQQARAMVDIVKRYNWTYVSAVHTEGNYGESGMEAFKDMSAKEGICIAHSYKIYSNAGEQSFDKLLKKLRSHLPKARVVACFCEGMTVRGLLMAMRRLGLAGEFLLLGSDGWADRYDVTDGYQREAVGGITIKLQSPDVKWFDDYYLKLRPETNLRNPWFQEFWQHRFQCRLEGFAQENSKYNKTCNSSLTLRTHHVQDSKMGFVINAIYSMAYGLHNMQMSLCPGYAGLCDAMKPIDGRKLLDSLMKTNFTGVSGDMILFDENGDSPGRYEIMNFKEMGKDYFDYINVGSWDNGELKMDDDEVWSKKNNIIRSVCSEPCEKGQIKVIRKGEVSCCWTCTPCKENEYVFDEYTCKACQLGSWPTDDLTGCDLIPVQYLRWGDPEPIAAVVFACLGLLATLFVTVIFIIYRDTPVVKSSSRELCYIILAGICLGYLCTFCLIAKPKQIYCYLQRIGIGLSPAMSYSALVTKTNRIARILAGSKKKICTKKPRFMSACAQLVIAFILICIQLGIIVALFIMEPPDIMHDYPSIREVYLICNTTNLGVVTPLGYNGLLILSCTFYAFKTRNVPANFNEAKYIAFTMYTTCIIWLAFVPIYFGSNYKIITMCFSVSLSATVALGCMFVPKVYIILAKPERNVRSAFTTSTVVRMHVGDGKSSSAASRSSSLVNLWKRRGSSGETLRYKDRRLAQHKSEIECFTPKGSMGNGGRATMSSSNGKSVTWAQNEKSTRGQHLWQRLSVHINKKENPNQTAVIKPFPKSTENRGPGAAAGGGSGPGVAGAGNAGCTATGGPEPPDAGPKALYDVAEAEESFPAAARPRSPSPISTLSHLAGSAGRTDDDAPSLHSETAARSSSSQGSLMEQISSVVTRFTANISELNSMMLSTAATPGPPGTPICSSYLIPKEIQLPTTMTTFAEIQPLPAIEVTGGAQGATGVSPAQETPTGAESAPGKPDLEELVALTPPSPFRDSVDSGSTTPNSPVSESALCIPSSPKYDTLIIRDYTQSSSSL
Summary of the method: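 Rat whole-brain membrane preparation; filter-based radioligand binding read by scintillation counting, 1.5 h after dosing. Single-point screen at 25 uM in duplicate; hits over threshold (e.g. 30% inhibition) retested in concentration-response up to 50 uM; loss of signal vs DMSO.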

[2] = biological target: rat Oxytocin Receptor (OXT), Oxtr (gene 25342) (UniProt P70536); assay: NVS_GPCR_rOXT: NovaScreen (NVS) G Protein-Coupled Receptor Assay for rat Oxytocin Receptor (OXT) (AID 2283330)
rat Oxytocin Receptor (OXT), Oxtr (gene 25342), sequence (P70536 whole entry, looked up): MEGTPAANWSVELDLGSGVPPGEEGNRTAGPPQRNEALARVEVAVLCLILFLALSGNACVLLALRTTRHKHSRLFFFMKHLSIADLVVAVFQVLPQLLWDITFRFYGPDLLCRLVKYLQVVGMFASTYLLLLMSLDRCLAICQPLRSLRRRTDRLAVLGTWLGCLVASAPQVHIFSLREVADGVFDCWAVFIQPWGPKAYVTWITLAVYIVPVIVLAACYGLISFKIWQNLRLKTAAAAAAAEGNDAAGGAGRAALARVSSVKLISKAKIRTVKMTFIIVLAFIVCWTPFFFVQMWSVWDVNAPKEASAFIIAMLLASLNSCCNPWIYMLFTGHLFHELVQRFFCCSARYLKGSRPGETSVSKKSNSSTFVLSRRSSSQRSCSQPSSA
Summary of the method: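 Radioligand displacement on rat uterine membranes, 1 h incubation, filter-based scintillation counting. Chemicals were screened in duplicate at 25 uM, and those passing threshold were retested in concentration-response up to 50 uM. Loss of binding was fitted versus DMSO.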

[3] = biological target: Norway rat Vesicular Monoamine Transporter (VMAT2), neurotransmitter transporter, Slc18a2 (gene 25549) (UniProt Q01827); assay: NVS_TR_rVMAT2: NovaScreen (NVS) Transporter Assay for Norway rat Vesicular Monoamine Transporter (VMAT2), neurotransmitter transporter (AID 2283376);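 also: actives lower the bound radioligand signal below the DMSO level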
Norway rat Vesicular Monoamine Transporter (VMAT2), neurotransmitter transporter, Slc18a2 (gene 25549), sequence (Q01827 whole entry, looked up): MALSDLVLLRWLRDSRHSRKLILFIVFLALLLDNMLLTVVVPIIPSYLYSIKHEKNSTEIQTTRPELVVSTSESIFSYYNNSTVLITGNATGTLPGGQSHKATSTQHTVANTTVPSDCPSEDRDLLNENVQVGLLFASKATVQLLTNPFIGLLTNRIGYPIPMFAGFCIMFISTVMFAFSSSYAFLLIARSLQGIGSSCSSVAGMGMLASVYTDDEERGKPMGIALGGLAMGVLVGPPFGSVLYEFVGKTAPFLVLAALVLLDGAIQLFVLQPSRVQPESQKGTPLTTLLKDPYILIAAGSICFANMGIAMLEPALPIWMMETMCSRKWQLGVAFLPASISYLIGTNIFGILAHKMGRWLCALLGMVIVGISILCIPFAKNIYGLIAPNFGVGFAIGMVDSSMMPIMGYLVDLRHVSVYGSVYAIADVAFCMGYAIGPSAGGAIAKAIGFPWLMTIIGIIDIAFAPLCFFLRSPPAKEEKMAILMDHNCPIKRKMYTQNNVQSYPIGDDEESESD
Summary of the method: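 Rat forebrain tissue preparation used in a cell-free radioligand binding format; displacement read by filter-based scintillation counting 1 hour after dosing. Primary screen in duplicate at 25 uM, actives then run in concentration series; loss of signal versus DMSO baseline.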

[4] = test system: rat CYP2C6, gene 293989; assay: NVS_ADME_rCYP2C6: NovaScreen (NVS) CYP450-related Enzyme Activity (ADME) Assay for rat CYP2C6 (AID 2283120)
Summary of the method: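 Cell-free recombinant rat CYP2C6 with fluorogenic substrate, read by fluorescence 1 h after dosing; acetonitrile as negative control. Primary screen at 10 uM in duplicate, actives then in concentration-response up to 20 uM.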

[5] = UKN5_HCS_SBAD2_cell_viability: Viability Assessment in the University of Konstanz (UKN) Leist Lab Neurite Outgrowth Assay in human iPSC-derived immature Dorsal Root Ganglia Neurons (UKN5) (AID 2284056; active = hit-call score of the fitted dose curve at least 0.9, where 1 is the maximum; inactive = score below 0.9)
Summary of the method: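 iPSC-derived immature peripheral neurons (SBAD2) seeded on Matrigel with CHIR99021, SU5402 and DAPT, dosed 1 h later for 24 h. Viability from Hoechst H-33342 and calcein-AM live staining, high-content imaging; bidirectional fit versus DMSO.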

[6] = UKN5_HCS_SBAD2_neurite_outgrowth: University of Konstanz (UKN) Leist Lab Neurite Outgrowth Assay in human iPSC-derived immature Dorsal Root Ganglia Neurons (UKN5) (AID 2284070; active = hit-call score of the fitted dose curve at least 0.9, where 1 is the maximum; inactive = score below 0.9); settings: actives raise or lower the signal
Summary of the method: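 Human iPSC-derived immature DRG neurons (SBAD2) on Matrigel with CHIR99021 (1.5 uM), SU5402 (5 uM), DAPT (5 uM); compounds added 1 h post-seeding for 24 h. Calcein-AM neurite area imaged; bidirectional fit vs DMSO.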

[7] = UKN2_HCS_IMR90_neural_migration: University of Konstanz (UKN) Leist Lab Neural Crest Cell Migration Assay in human induced IMR90 Pluripotent Stem Cells (UKN2) (AID 2284204; active = hit-call score of the fitted dose curve at least 0.9, where 1 is the maximum; inactive = score below 0.9); settings: actives raise or lower the signal
Summary of the method: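 iPSC-derived IMR90 neural crest cells on PLO/laminin/fibronectin were seeded around silicone stoppers; after stopper removal, migration in N2-S medium with EGF and FGF ran 24 h before 24 h chemical exposure. Calcein-AM/Hoechst high-content imaging; bidirectional fit versus DMSO.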

[8] = UKN4_HCS_LUHMES_neurite_outgrowth: University of Konstanz (UKN) Leist Lab Neurite Outgrowth Assay in human LUHMES cells (UKN4) (AID 2284206; active = hit-call score of the fitted dose curve at least 0.9, where 1 is the maximum; inactive = score below 0.9); settings: actives raise or lower the signal
Summary of the method: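 LUHMES neuronal precursors differentiated 2 days, replated without cAMP/GDNF, then exposed to chemicals for 24 h. Neurite area imaged by high-content microscopy after calcein-AM staining; Hoechst H-33342 marks viability. Bidirectional fit versus DMSO.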

[9] = UKN4_HCS_LUHMES_cell_viability: Viability Assessment in the University of Konstanz (UKN) Leist Lab Neurite Outgrowth Assay in human LUHMES cells (UKN4) (AID 2284232; active = hit-call score of the fitted dose curve at least 0.9, where 1 is the maximum; inactive = score below 0.9)
Summary of the method: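 LUHMES cells differentiated 2 days, replated without cAMP/GDNF, then exposed to compounds for 24 h from attachment. Viability read by high-content fluorescence imaging after 30 min live-staining with H-33342 and calcein-AM; bidirectional fit relative to DMSO baseline.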

[10] = UKN2_HCS_IMR90_cell_viability: Viability Assessment in the University of Konstanz (UKN) Leist Lab Neural Crest Cell Migration Assay in human induced IMR90 Pluripotent Stem Cells (UKN2) (AID 2284233; active = hit-call score of the fitted dose curve at least 0.9, where 1 is the maximum; inactive = score below 0.9;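 also: viability of neural crest cells differentiated from IMR90 iPSC measured by calcein-AM fluorescence imaging; cells exposed to compound for 24 h after a 24 h migration phase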)
Summary of the method: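 iPSC-derived (IMR90) neural crest cells seeded around silicone stoppers on PLO/laminin/fibronectin; after 24 h migration in N2-S with EGF/FGF, chemical added for 24 h. Calcein-AM/Hoechst stained 30 min, high-content imaged; bidirectional fit versus DMSO.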

[11] = biological target: human CYP2C9, CYP2C9 (gene 1559) (UniProt P11712); assay: NVS_ADME_hCYP2C9: NovaScreen (NVS) CYP450-related Enzyme Activity (ADME) Assay for human CYP2C9 (AID 2283108)
Summary of the method: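 Cell-free assay of recombinant human CYP2C9 produced in Sf9 cells, with enzyme activity read by fluorescence intensity 0.75 h after compound addition. Loss of signal versus an acetonitrile negative control indicates inhibition. Primary screen used 10 uM in duplicate; actives were retested in concentration series.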

[12] = biological target: zebrafish Estrogen Receptor (ESR1), esr1 (gene 259252) (UniProt P57717); assay: ATG_zfER1_XSP1: Attagene TRANS-FACTORIAL Multi-Species (XSP1) HepG2 Assay for zebrafish Estrogen Receptor (ESR1) (AID 2283772)
zebrafish Estrogen Receptor (ESR1), esr1 (gene 259252), sequence (P57717 whole entry, looked up, the tested form may be a part): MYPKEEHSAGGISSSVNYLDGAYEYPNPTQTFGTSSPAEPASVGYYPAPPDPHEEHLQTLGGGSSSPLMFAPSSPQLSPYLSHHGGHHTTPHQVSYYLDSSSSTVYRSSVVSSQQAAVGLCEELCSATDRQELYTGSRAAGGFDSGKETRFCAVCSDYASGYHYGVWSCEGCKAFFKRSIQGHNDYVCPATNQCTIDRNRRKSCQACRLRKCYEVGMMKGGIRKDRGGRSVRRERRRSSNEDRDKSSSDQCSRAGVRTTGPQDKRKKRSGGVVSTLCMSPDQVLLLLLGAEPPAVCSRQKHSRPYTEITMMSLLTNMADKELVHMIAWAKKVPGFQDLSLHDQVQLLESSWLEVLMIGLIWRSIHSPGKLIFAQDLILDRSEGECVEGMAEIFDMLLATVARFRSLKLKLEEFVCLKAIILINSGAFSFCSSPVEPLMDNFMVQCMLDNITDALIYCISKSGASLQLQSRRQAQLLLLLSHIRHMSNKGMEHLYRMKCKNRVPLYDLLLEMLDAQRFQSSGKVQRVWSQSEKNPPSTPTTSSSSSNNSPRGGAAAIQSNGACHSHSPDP
Summary of the method: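 Readout: fluorescent reporter mRNA, RT-PCR plus FAM labelling, HpaI digest, capillary electrophoresis; gain-of-signal fit vs DMSO. HepG2, transient multi-reporter TRANS (NR-GAL4 chimera), 24 h chemical exposure, 3 nM 6-alpha-fluorotestosterone co-added.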

[13] = test system: frog Estrogen Receptor (ESR1), gene 398734; assay: ATG_frER1_XSP1: Attagene TRANS-FACTORIAL Multi-Species (XSP1) HepG2 Assay for frog Estrogen Receptor (ESR1) (AID 2283777)
Summary of the method: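 Read-out: fluorescent reporter mRNA via RT-PCR, HpaI digestion and capillary electrophoresis, after 24 h chemical exposure of transiently transfected human HepG2 cells expressing exogenous NR-Gal4 chimeras. DMSO served as baseline for positive-direction fitting.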

[14] = biological target: Peroxisome proliferator-activated receptor gamma (Homo sapiens) (UniProt P37231); assay: ATG_hPPARg_XSP1: Attagene TRANS-FACTORIAL Multi-Species (XSP1) HepG2 Assay for human Peroxisome Proliferator-activated Receptor gamma (PPARg) (AID 2283800)
Peroxisome proliferator-activated receptor gamma (Homo sapiens), sequence (P37231 whole entry, looked up, the tested form may be a part): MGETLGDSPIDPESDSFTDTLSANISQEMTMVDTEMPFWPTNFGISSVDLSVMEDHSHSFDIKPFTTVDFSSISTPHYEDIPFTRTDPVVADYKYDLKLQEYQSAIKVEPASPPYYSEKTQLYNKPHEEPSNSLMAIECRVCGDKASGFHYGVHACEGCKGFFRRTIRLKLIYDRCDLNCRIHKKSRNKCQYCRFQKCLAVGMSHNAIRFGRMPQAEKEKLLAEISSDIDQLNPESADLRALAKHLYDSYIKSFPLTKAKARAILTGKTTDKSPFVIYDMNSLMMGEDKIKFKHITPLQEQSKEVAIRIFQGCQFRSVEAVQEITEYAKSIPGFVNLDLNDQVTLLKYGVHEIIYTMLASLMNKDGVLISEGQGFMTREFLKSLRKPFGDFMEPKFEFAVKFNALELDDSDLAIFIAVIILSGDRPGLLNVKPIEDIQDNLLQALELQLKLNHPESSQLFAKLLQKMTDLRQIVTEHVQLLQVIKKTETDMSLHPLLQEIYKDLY
Summary of the method: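 HepG2 cells transiently transfected with GAL4-UAS reporter units carrying chimeric NR-Gal4 proteins; 3 nM 6-alpha-fluorotestosterone present. After 24 h dosing, reporter mRNA quantified by RT-PCR and capillary electrophoresis; gain of signal relative to DMSO.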

[15] = biological target: mouse Peroxisome Proliferator-activated Receptor gamma (PPARg), Pparg (gene 19016) (UniProt P37238); assay: ATG_mPPARg_XSP1: Attagene TRANS-FACTORIAL Multi-Species (XSP1) HepG2 Assay for mouse Peroxisome Proliferator-activated Receptor gamma (PPARg) (AID 2283802)
mouse Peroxisome Proliferator-activated Receptor gamma (PPARg), Pparg (gene 19016), sequence (P37238 whole entry, looked up, the tested form may be a part): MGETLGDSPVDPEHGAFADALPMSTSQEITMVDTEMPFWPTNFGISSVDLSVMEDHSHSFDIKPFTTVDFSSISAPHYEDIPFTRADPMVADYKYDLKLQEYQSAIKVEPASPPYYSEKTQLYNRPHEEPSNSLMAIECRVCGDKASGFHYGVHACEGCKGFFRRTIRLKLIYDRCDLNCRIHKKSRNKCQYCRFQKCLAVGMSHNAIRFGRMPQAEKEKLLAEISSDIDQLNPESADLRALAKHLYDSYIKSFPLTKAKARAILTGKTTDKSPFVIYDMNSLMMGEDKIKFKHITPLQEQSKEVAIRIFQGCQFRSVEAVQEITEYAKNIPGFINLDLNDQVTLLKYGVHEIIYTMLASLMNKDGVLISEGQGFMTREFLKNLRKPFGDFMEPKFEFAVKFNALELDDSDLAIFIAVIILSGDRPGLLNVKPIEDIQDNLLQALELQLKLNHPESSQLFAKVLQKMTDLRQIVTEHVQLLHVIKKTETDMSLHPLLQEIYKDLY
Summary of the method: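 HepG2 cells transiently transfected with GAL4-UAS reporter units driven by mouse PPARg–GAL4 chimera; 3 nM 6-alpha-fluorotestosterone present. After 24 h dosing, reporter mRNA quantified by RT-PCR, fluorescent labelling and capillary electrophoresis; gain of signal versus DMSO.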

[16] = biological target: frog Thyroid hormone Receptor alpha (TRa), thra-a (gene 397942) (UniProt P15204); assay: ATG_frTRa_XSP1: Attagene TRANS-FACTORIAL Multi-Species (XSP1) HepG2 Assay for frog Thyroid hormone Receptor alpha (TRa) (AID 2283804)
frog Thyroid hormone Receptor alpha (TRa), thra-a (gene 397942), sequence (P15204 whole entry, looked up, the tested form may be a part): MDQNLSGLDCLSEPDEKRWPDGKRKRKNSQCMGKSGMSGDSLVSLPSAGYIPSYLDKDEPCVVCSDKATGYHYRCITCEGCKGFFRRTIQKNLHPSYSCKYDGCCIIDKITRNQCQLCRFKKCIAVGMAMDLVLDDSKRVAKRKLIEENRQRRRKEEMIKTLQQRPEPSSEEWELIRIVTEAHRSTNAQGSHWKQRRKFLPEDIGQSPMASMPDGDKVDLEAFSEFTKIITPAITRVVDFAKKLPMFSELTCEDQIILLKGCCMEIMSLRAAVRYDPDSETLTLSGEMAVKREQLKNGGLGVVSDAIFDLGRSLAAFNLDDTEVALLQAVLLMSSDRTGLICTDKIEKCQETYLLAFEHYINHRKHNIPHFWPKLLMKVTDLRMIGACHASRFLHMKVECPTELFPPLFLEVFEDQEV
Summary of the method: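 HepG2 cells transiently transfected with frog TRa-GAL4 chimeric reporter units, dosed 24 hr with 3 nM 6-alpha-fluorotestosterone present; reporter mRNA quantified by RT-PCR, fluorescent labelling and capillary electrophoresis, gain of signal versus DMSO.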

[17] = biological target: human Thyroid hormone Receptor alpha (TRa), THRA (gene 7067) (UniProt P10827); assay: ATG_hTRa_XSP1: Attagene TRANS-FACTORIAL Multi-Species (XSP1) HepG2 Assay for human Thyroid hormone Receptor alpha (TRa) (AID 2283805)
human Thyroid hormone Receptor alpha (TRa), THRA (gene 7067), sequence (P10827 whole entry, looked up, the tested form may be a part): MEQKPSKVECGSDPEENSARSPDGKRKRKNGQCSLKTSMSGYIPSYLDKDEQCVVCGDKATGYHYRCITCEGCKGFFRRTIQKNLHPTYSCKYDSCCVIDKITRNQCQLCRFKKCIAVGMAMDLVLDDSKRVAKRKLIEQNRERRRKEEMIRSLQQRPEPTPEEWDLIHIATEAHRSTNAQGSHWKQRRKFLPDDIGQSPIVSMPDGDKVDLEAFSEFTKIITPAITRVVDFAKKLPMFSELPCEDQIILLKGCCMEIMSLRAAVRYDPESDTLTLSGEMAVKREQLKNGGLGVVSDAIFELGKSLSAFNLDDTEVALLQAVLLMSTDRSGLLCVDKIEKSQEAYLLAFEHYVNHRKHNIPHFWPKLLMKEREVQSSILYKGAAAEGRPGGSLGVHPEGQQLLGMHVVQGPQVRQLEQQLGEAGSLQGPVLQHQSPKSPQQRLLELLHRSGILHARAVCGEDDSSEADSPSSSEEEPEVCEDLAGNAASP
Summary of the method: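 HepG2 cells transiently transfected with GAL4-UAS reporter units expressing chimeric NR-Gal4 proteins, dosed 24 hours with 3 nM 6-alpha-fluorotestosterone present. Reporter mRNA measured by RT-PCR and capillary electrophoresis; gain of signal fitted versus DMSO.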

[18] = biological target: zebrafish Estrogen Receptor (ER1), esr1 (gene 259252) (UniProt P57717); assay: ATG_zfER1_XSP2: Attagene TRANS-FACTORIAL Multi-Species (XSP2) HepG2 Assay for zebrafish Estrogen Receptor (ER1) (AID 2283816)
zebrafish Estrogen Receptor (ER1), esr1 (gene 259252), sequence (P57717 whole entry, looked up, the tested form may be a part): as the sequence (P57717 whole entry, looked up, the tested form may be a part) above
Summary of the method: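 HepG2 cells transiently transfected with a GAL4-UAS reporter and a chimeric zebrafish ER1-Gal4 construct, dosed 24 h. Reporter mRNA quantified by RT-PCR, labelling, HpaI digestion and capillary electrophoresis, relative to DMSO.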

[19] = test system: zebrafish Estrogen Receptor (ER2a), gene 317734; assay: ATG_zfER2a_XSP2: Attagene TRANS-FACTORIAL Multi-Species (XSP2) HepG2 Assay for zebrafish Estrogen Receptor (ER2a) (AID 2283818);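 also: hits raise reporter mRNA so AC50 reflects activation of zebrafish ER2a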
Summary of the method: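 HepG2 cells transiently transfected with GAL4-UAS reporter units and chimeric zebrafish ER2a-Gal4, exposed 24 h; medium contains 3 nM 6-alpha-fluorotestosterone and 1.5 nM norgestrel. Reporter mRNA quantified by RT-PCR, HpaI digestion, capillary electrophoresis; gain versus DMSO.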

[20] = test system: frog Estrogen Receptor (ER), gene 398734; assay: ATG_frER1_XSP2: Attagene TRANS-FACTORIAL Multi-Species (XSP2) HepG2 Assay for frog Estrogen Receptor (ER) (AID 2283821);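 also: hits raise reporter mRNA above DMSO baseline so potency means agonist or activator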
Summary of the method: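 HepG2, transient MRTU transfection, chimeric NR-GAL4/UAS reporters; 24 h compound exposure, 24-well. Readout: reporter mRNA via RT-PCR + capillary electrophoresis, fluorescence. Positive fit vs DMSO baseline.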

Measured: AC50

N#CCCCCC#N
inactive: [1] | [2] | [3]

CC1(C)[C@H](C(=O)O[C@H](C#N)c2cccc(Oc3ccccc3)c2)[C@@H]1C=C(Br)Br
active: [5] 115000 nM | [6] 111000 nM
inactive: [4] | [7] | [8] | [9] | [10]

CC(C)(c1cc(Cl)c(O)c(Cl)c1)c1cc(Cl)c(O)c(Cl)c1
active: [11] 2290 nM | [14] 2730 nM | [15] 2920 nM | [19] 1620 nM | [20] 2800 nM
inactive: [12] | [13] | [16] | [17] | [18]
